Results as given in PubChem BioAssay (NCATS).
Records with an inconclusive call do not appear. Calls of active or inactive are those of the source. Unless noted, calls follow the shape of the dose curve; as a rule, active = well fitted curve in either direction with a large enough effect (not every such curve was filed as active); inconclusive = small, poorly fitted or top-dose-only effect, or another doubt; inactive = flat fitted curve, though single readings scatter.

Tests used:
[1] = target: Lysosomal acid glucosylceramidase (Homo sapiens) (UniProt P04062); assay: Glucocerebrosidase-p2 (AID 348; in the data active = potency below about 10 µM; also: potency is read from the fitted curve at half-maximal effect); settings: purified GBA, blue fluorogenic substrate, 40 min
Chain of Lysosomal acid glucosylceramidase (Homo sapiens) (P04062 whole entry, looked up): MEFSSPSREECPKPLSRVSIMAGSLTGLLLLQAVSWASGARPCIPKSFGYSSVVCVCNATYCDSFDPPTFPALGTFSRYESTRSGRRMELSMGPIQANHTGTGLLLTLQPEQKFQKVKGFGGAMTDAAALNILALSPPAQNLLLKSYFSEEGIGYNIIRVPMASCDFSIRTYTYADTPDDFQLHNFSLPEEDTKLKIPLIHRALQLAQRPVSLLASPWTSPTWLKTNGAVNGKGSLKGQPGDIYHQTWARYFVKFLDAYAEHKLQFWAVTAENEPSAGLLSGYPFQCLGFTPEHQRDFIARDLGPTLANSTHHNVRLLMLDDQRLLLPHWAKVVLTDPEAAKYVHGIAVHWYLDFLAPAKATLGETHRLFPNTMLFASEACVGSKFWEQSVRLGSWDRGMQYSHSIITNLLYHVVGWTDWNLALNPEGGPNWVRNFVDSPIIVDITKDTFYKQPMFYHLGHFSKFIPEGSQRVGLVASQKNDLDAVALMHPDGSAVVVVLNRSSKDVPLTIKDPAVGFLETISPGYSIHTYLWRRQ
Method in brief: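 Normal human glucocerebrosidase (0.2 nM) with blue fluorogenic substrate (80 uM final) in citrate/phosphate pH 5.9 with 10mM sodium taurocholate, 0.01% tween-20; 40 min RT, NaOH/glycine stop; fluorescence Ex 365/Em 440; AC50 from a titration from 0.6 nM upwards.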

[2] = AP1 Signaling Pathway (AID 357); settings: ME-180 AP-1-bla reporter, EGF-induced, beta-lactamase ratio, 5 h; at 7.69 µM (top of the series) unless noted;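 also: ME-180 reporter cells stimulated with EGF at its EC50 level; % is scaled to controls: 0 for no effect and ±100 for the full control effect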
Method in brief: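 A ratiometric CCF4 readout (405 nm excitation; 460 and 530 nm emission) quantified AP-1-driven beta-lactamase in ME-180 cells after 5 h with compound and EC50 EGF; AC50 values were derived for activators and inhibitors.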

[3] = target: Cytochrome P450 1A2 (Homo sapiens) (UniProt P05177); assay: p450-cyp1a2 (AID 410; calls by dose curve; also: potency is read from the fitted curve at half-maximal effect;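 as to activity change, negative = inhibition: -100% = full effect of reference inhibitor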); settings: recombinant CYP1A2, luciferin-ME demethylation, luminescence; series mostly up to 11.4 µM
Chain of Cytochrome P450 1A2 (Homo sapiens) (P05177 whole entry, looked up): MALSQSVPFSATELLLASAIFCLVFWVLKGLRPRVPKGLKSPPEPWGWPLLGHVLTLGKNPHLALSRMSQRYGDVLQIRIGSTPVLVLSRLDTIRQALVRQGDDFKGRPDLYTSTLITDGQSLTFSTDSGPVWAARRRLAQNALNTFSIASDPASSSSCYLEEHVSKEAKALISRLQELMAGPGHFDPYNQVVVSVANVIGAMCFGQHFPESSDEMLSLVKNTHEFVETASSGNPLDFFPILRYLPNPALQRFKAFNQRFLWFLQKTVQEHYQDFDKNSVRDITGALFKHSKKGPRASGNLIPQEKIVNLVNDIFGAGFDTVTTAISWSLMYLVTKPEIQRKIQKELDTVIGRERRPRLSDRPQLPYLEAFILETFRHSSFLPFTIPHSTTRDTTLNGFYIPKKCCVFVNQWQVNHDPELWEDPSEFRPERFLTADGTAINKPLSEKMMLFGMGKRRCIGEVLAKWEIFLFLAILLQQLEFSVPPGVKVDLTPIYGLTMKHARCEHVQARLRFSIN
Method in brief: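 20nM CYP1A2, 100uM Luciferin-ME (=Km), 100mM KPO4; cpd 10 min RT; +NADPH regen, 60 min RT; stop/detect 20 min; luminescence. Normalized to furafylline 57 uM = full inhibition.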

[4] = NFAT Signaling Pathway (AID 444); settings: Jurkat NFAT-bla M1, carbachol, beta-lactamase ratio, 5 h; at 7.69 µM (top of the series) unless noted;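 also: carbachol stimulus at about its EC50 of 1 µM final; % is scaled to controls: 0 for no effect and ±100 for the full control effect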
Method in brief: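 Jurkat cells with NFAT-driven β-lactamase reporter and co-expressed M1 receptor, stimulated with carbachol (final 1 uM, ~EC50), compound titration, 5 h at 37 °C. CCF4 loaded 1 h at RT; 460/530 nm ratio gave %activity and AC50.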

[5] = Stat Signaling Pathway (AID 446); settings: ME-180 SIE beta-lactamase reporter, IL-6 stimulated, 5 h; at 7.69 µM (top of the series) unless noted;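 also: ME-180 cervical cancer cells given 40 pM IL-6 alongside compound; SIE-controlled beta-lactamase reporter measured as 460/530 nm FRET emission ratio; % is scaled to controls: 0 for no effect and ±100 for the full control effect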
Method in brief: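 Overnight-plated ME-180 cells bearing a STAT Inducible Element beta-lactamase reporter; 5 h co-exposure to compound and 40 pM IL-6; values normalized to 300 pM IL-6 and 125 nM JAK inhibitor controls.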

[6] = target: Glucocorticoid receptor (Homo sapiens) (UniProt P04150); assay: GR-GFP Redistribution (AID 450;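 active = compounds whose dose series gives a full or clear partial fitted curve of increased nuclear translocation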; also: potency is read from the fitted curve at half-maximal effect); settings: U2OS GR-GFP nuclear translocation, laser cytometry, 2 h
Chain of Glucocorticoid receptor (Homo sapiens) (P04150 whole entry, looked up, the tested form may be a part): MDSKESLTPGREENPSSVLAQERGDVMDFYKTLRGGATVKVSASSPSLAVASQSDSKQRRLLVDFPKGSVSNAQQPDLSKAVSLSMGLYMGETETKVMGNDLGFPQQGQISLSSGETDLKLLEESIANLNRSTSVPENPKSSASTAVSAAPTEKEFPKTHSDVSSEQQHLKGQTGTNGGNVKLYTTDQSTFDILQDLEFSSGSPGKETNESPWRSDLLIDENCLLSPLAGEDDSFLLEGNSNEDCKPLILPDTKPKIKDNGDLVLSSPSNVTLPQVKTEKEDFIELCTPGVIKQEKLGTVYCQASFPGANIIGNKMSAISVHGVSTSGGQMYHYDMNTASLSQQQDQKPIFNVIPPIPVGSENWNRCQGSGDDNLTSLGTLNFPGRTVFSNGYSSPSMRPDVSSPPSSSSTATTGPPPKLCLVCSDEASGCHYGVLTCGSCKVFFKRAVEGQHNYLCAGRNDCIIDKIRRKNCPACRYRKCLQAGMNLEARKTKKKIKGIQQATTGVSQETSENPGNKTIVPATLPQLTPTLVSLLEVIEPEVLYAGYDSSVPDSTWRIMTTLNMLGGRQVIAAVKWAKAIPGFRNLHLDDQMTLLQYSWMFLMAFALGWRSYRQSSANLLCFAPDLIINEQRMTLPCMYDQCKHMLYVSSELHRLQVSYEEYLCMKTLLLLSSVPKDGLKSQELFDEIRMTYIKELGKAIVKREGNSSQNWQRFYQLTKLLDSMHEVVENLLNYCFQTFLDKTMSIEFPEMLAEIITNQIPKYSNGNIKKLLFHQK

[7] = target: Glucocorticoid receptor (Homo sapiens) (UniProt P04150); assay: GR-EFC Redistribution (AID 451; calls by dose curve; also: potency is read from the fitted curve at half-maximal effect); settings: CHO-K1 GR-EFC translocation, beta-gal luminescence, 2 h
Method in brief: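 CHO-K1 cells expressing nuclear EA and GR-ED fragments of b-gal; compounds titrated up to 46 uM final, 2 h at 37 C. GR nuclear translocation read as complemented b-gal luminescence after 1 h RT detection.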

[8] = target: 3',5'-cyclic-AMP phosphodiesterase 4B (Homo sapiens) (UniProt Q07343); assay: qHTS Assay for Inhibitors of PDE-IV (AID 607; active = well fitted activation curve with a large enough effect in the main read-out, with a control signal flat, not every such curve was filed as active; also: % of control where 0% means no effect); settings: HEK293 ACTOne CNG channel cells, membrane potential fluorescence; series mostly up to 22.9 µM
Chain of 3',5'-cyclic-AMP phosphodiesterase 4B (Homo sapiens) (Q07343 whole entry, looked up): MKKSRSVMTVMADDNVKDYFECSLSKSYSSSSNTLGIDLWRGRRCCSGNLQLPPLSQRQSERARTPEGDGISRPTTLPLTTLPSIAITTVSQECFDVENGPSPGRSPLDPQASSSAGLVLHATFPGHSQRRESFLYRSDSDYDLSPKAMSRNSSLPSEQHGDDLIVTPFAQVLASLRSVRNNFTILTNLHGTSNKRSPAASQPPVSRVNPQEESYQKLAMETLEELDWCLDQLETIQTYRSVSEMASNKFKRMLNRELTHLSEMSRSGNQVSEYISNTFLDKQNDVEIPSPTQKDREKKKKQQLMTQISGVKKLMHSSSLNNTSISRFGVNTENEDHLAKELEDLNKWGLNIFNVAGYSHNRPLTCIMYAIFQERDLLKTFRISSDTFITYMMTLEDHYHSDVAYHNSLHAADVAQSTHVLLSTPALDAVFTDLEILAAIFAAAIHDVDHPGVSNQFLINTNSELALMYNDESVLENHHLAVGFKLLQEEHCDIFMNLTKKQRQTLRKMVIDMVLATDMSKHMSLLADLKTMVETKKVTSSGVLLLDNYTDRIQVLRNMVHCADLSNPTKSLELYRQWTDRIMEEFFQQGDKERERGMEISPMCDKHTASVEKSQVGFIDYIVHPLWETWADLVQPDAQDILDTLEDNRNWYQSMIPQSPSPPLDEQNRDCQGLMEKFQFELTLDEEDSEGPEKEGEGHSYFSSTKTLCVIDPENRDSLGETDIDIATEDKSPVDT
Method in brief: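 Live HEK293 cells with a modified cyclic nucleotide-gated (CNG) channel report intracellular cAMP via membrane-potential dye fluorescence (ex 535/em 590 nm). Endogenous PDE-IV was targeted. Compounds were tested at up to 22.9 uM final; RO 20-1724 100 uM served as control.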

[9] = target: Cytochrome P450 2C19 (Homo sapiens) (UniProt P33261); assay: qHTS Assay for Inhibitors and Substrates of Cytochrome P450 2C19 (AID 899; active = well fitted curve in the direction sought with a large enough effect; an effect the other way counts as inactive or inconclusive; also: nearly all actives have a fitted effect of over 60% in size; also: potency is read from the fitted curve at half-maximal effect); settings: recombinant CYP2C19, luciferin-H EGE luminescence; series mostly up to 11.4 µM
Chain of Cytochrome P450 2C19 (Homo sapiens) (P33261 whole entry, looked up): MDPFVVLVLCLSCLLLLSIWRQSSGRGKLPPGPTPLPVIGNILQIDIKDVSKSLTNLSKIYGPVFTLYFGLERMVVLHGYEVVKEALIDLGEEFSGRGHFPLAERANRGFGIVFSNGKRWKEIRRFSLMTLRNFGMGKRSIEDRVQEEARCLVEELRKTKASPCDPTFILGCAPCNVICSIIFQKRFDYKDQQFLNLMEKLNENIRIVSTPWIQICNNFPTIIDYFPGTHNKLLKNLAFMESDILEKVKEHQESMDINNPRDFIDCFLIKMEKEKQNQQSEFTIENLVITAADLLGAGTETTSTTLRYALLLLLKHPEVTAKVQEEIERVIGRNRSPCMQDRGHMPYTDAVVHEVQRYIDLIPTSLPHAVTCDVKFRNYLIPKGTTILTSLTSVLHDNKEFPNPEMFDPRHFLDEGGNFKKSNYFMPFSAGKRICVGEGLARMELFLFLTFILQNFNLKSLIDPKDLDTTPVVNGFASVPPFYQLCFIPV
Method in brief: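 Signal comes from luciferase acting on luciferin released by CYP2C19-mediated hydroxylation of Luciferin-H EGE, 10uM (KM). Assay mix: 5nM enzyme, 50mM KPO4; 60 min at 37C with NADPH regeneration. Data normalized against 57uM ketoconazole.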

[10] = target: Cytochrome P450 2C9 (Homo sapiens) (UniProt P11712); assay: qHTS Assay for Inhibitors and Substrates of Cytochrome P450 2C9 (AID 883; active = well fitted curve in the direction sought with a large enough effect; an effect the other way counts as inactive or inconclusive; also: potency is read from the fitted curve at half-maximal effect; nearly all actives have a fitted effect of over 60% in size); settings: recombinant CYP2C9, luciferin-H luminescence, 60 min; series mostly up to 11.4 µM
Chain of Cytochrome P450 2C9 (Homo sapiens) (P11712 whole entry, looked up): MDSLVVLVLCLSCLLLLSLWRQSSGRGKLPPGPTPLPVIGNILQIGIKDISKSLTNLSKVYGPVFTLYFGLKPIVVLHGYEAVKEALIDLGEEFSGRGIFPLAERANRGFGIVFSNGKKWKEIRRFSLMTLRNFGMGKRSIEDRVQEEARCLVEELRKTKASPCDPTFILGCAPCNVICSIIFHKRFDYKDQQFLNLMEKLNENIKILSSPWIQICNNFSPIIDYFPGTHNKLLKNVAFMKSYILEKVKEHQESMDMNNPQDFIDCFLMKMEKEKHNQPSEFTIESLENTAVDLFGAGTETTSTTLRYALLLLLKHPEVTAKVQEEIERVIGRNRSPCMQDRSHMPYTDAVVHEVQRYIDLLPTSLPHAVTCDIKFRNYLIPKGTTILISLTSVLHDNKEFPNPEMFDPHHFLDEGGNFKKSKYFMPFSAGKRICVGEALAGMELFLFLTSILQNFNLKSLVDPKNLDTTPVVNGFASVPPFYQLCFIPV
Method in brief: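 Signal: luciferase luminescence reporting luciferin produced by CYP2C9. Conditions: 10nM enzyme, Luciferin-H 100uM at KM, 25mM KPO4, 37C, 60 min NADPH-driven reaction. Reference: 57uM sulphaphenazole as 100% inhibition.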

[11] = target: Cytochrome P450 3A4 (Homo sapiens) (UniProt P08684); assay: qHTS Assay for Activators of Cytochrome P450 3A4 (AID 885; active = well fitted curve in the direction sought with a large enough effect; an effect the other way counts as inactive or inconclusive; also: nearly all actives have a fitted effect of over 65% in size); settings: recombinant CYP3A4, Luciferin-PPXE luminescence, 60 min; series mostly up to 11.4 µM
Chain of Cytochrome P450 3A4 (Homo sapiens) (P08684 whole entry, looked up): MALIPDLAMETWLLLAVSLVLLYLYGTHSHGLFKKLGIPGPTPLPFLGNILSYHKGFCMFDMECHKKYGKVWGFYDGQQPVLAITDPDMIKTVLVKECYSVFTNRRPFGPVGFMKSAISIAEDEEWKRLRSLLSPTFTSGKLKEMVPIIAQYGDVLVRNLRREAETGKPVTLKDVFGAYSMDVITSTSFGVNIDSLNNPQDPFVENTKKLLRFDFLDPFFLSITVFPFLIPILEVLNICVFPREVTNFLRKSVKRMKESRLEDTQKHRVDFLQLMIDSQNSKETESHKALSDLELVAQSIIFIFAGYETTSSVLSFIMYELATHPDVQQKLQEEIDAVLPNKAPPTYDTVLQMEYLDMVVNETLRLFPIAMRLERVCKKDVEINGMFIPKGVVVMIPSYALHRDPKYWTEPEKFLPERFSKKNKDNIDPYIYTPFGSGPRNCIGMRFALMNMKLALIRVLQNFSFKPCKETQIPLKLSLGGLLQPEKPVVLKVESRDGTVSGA
Method in brief: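 Using 20nM recombinant human CYP3A4 in potassium phosphate (200mM), substrate Luciferin-PPXE at 25uM, luminescent luciferin detection followed a 60-min RT NADPH reaction; data scaled to 57 uM ketoconazole.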

[12] = target: Cytochrome P450 2D6 (Homo sapiens) (UniProt P10635); assay: qHTS Assay for Inhibitors and Substrates of Cytochrome P450 2D6 (AID 891; active = well fitted curve in the direction sought with a large enough effect; an effect the other way counts as inactive or inconclusive; also: potency is read from the fitted curve at half-maximal effect; nearly all actives have a fitted effect of over 60% in size); settings: recombinant CYP2D6, luciferin-ME EGE luminescence; series mostly up to 11.4 µM
Chain of Cytochrome P450 2D6 (Homo sapiens) (P10635 whole entry, looked up): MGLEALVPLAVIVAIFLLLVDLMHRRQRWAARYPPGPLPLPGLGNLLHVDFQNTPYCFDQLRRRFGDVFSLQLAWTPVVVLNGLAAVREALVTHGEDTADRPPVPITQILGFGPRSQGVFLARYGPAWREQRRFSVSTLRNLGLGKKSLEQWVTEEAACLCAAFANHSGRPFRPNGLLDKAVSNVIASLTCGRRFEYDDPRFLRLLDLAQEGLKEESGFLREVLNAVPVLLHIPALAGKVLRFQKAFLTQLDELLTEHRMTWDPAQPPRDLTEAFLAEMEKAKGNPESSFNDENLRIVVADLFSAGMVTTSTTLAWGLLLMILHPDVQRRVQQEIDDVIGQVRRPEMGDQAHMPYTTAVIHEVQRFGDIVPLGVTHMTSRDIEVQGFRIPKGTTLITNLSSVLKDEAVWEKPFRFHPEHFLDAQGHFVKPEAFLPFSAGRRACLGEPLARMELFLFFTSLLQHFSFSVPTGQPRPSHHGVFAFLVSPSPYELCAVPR
Method in brief: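 Luminescent read-out of luciferin formed by 5 nM human CYP2D6 demethylating 30 uM Luciferin-ME EGE (Km level) over 60 min at room temperature after NADPH regeneration addition. Data normalized to full inhibition by 1.43 uM quinidine.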

[13] = target: Mitogen-activated protein kinase 10 (Mus musculus) (UniProt Q61831); assay: JNK3 AlphaScreen Assay (AID 530); settings: JNK3 lysate, c-Jun phosphorylation; series mostly up to 11.4 µM;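 also: kinase came from lysate of stimulated human HepG2 cells; signal reports phosphorylation of biotinylated GST-cJun 1-79 at Ser73 with 10 µM ATP; % is scaled to controls: 0 for no effect and ±100 for the full control effect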
Method in brief: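 HepG2 lysate (IL-1b/TNFa pre-activated) + biotin-GST-cJun 1-79 + anti-pSer73 cJun; cpd titration, 15 min RT; ATP 10 uM start; Tris pH 7.6, MgCl2, DTT, vanadate; beads in EDTA buffer; AlphaScreen.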

[14] = target: Cytochrome P450 3A4 (Homo sapiens) (UniProt P08684); assay: qHTS Assay for Inhibitors and Substrates of Cytochrome P450 3A4 (AID 884; active = well fitted curve in the direction sought with a large enough effect; an effect the other way counts as inactive or inconclusive; also: potency is read from the fitted curve at half-maximal effect; nearly all actives have a fitted effect of over 50% in size); settings: recombinant CYP3A4, Luciferin-PPXE luminescence; series mostly up to 57.1 µM
Method in brief: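 Luminescent readout of luciferin produced by CYP3A4 (20 nM) dealkylation of Luciferin-PPXE, 25 uM (its KM). NADPH-driven reaction ran 60 min at RT after 10 min compound preincubation; data scaled to 57 uM ketoconazole as 100% inhibition.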

[15] = qHTS Assay for Identification of Small Molecule Agonists for Hypoxia Response Element Signaling Pathway (AID 914; active = well fitted activation curve with a large enough effect in the signal ratio, with a control signal flat, not every such curve was filed as active; the % refers to the signal ratio; also: % of control where 0% means no effect); settings: ME-180 (cervical carcinoma) HRE-bla reporter, beta-lactamase ratio, CoCl2, 17 h; activation: active compounds read high
Method in brief: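 Reporter activity (beta-lactamase, CCF4 460nm/530nm ratio) in HRE-bla ME-180 cells is recorded after 17 h compound exposure with EC50 CoCl2 at 37 degrees Celsius. AC50 values come from titration data.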

O=C1c2ccccc2C(=O)c2c(NC3CCCCC3)ccc(Nc3ccc(S(=O)(=O)O)cc3)c21
active: Potency [3] 1.26 µM | Potency [9] 3.98 µM
inactive: Potency [1] > 11.4 µM | activity change, negative = inhibition [2] -7.28% | activity change, negative = inhibition [4] -27.6% | activity, negative = inhibition [5] -10.9% | Potency [6] > 46 µM | Potency [7] > 9.22 µM | Potency [8]

Cc1ccc(S(=O)(=O)N[C@H](CN)C(=O)O)cc1
inactive: Potency [1] > 11.4 µM | activity change, negative = inhibition [2] 10.5% | activity change, negative = inhibition [3] -18.5% [at 2.29 µM] | activity change, negative = inhibition [4] 3.21% | activity, negative = inhibition [5] 8.31% | Potency [6] > 46 µM | Potency [7] > 9.22 µM | Potency [8] | Potency [9]

O=C(O)c1ccc(C(=O)O)c(C(=O)O)c1.[NH-][C@@H]1CCCC[C@@H]1[NH-].[Pt]
inactive: Potency [1] > 11.4 µM | activity change, negative = inhibition [2] 0.428% | Potency [3] | activity change, negative = inhibition [4] -9.87% | activity, negative = inhibition [5] -6.09% | Potency [6] > 46 µM | Potency [7] > 9.22 µM | Potency [8]

Nc1c(S(=O)(=O)O)cc(Nc2cccc(S(N)(=O)=O)c2)c2c1C(=O)c1ccccc1C2=O
active: Potency [3] 3.98 µM | Potency [10] 3.16 µM
inactive: Potency [1] > 11.4 µM | activity change, negative = inhibition [2] 26% | activity change, negative = inhibition [4] -26.6% | activity, negative = inhibition [5] 2.62% | Potency [6] > 46 µM | Potency [7] > 9.22 µM | Potency [8] | Potency [11]

Nc1cc2c(nc3c4ccccc4c(N)cc3[n+]2-c2cccc3ccccc23)c2ccccc12 (tested in a mixture with another compound)
inactive: Potency [1] > 11.4 µM | activity change, negative = inhibition [2] 11.3% | activity change, negative = inhibition [4] 8.58% | activity, negative = inhibition [5] 6.04% | Potency [6] > 46 µM | Potency [7] > 9.22 µM | Potency [8]
active: Potency [3] 1.26 µM | Potency [12] 1.58 µM

O=C(O)c1cc(C(=O)C(=O)c2cc(C(=O)O)c(O)c3ccccc23)c2ccccc2c1O
active: Potency [10] 0.316 µM
inactive: Potency [1] > 11.4 µM | activity change, negative = inhibition [2] 22.7% | Potency [3] | activity change, negative = inhibition [4] 10.6% | activity, negative = inhibition [5] 0.955% | Potency [6] > 46 µM | Potency [7] > 9.22 µM

CC(C)N(CC(=O)O)CC(=O)O
inactive: Potency [1] > 11.4 µM | activity change, negative = inhibition [2] 11.5% | Potency [3] | activity change, negative = inhibition [4] 4.66% | activity, negative = inhibition [5] 10.4% | Potency [6] > 46 µM | Potency [7] > 9.22 µM | Potency [8]

c1cc(CSSCc2ccncc2)ccn1
active: Potency [3] 2 µM | Potency [10] 1.58 µM | Potency [14] 2.51 µM
inactive: Potency [1] > 11.4 µM | activity change, negative = inhibition [2] -3.12% | activity change, negative = inhibition [4] 12.2% | activity, negative = inhibition [5] -6.55% | Potency [6] > 46 µM | Potency [13] | Potency [8] | Potency [11]

C/C(CC/C(C)=N/O)=N/O
inactive: Potency [1] > 11.4 µM | activity change, negative = inhibition [2] 4.13% | activity change, negative = inhibition [3] -12.6% [at 2.29 µM] | activity change, negative = inhibition [4] 2.59% | activity, negative = inhibition [5] -4.99% | Potency [6] > 46 µM | Potency [13] | Potency [8]

O=C1c2ccccc2C(=O)c2c1ccc(C(=O)O)c2-c1ccc2ccccc2c1
active: Potency [3] 1.26 µM | Potency [10] 1.58 µM | Potency [9] 2.51 µM
inactive: Potency [1] > 11.4 µM | activity change, negative = inhibition [2] 1.13% | activity change, negative = inhibition [4] 16.7% | activity, negative = inhibition [5] -16.8% | Potency [6] > 46 µM | Potency [7] > 9.22 µM | Potency [8]

Nc1nc(-c2cccs2)cs1
inactive: Potency [1] > 11.4 µM | activity change, negative = inhibition [2] 1.24% | activity change, negative = inhibition [3] -30.1% [at 2.29 µM] | activity change, negative = inhibition [4] 6.96% | activity, negative = inhibition [5] 5.4% | Potency [6] > 46 µM | Potency [7] > 9.22 µM | Potency [8] | Potency [11] | activation [15] -9.81%

Cc1ccc(C(N)=Nc2ccccc2)cc1
inactive: Potency [1] > 11.4 µM | activity change, negative = inhibition [2] 18.3% | Potency [3] | activity change, negative = inhibition [4] -2.23% | activity, negative = inhibition [5] -4.47% | Potency [6] > 46 µM | Potency [7] > 9.22 µM | Potency [8]
active: Potency [12] 3.16 µM

Cn1c(=O)c2[nH]c(/N=N\N3CCN(CCO)CC3)nc2n(C)c1=O
inactive: Potency [1] > 11.4 µM | activity change, negative = inhibition [2] 6.96% | activity change, negative = inhibition [3] -14.7% [at 2.29 µM] | activity change, negative = inhibition [4] 7.64% | activity, negative = inhibition [5] 11.6% | Potency [6] > 46 µM | Potency [13] | Potency [8]

O=C1C(=O)c2ccccc2C(O)=C1C(CCc1ccccc1)C1=C(O)c2ccccc2C(=O)C1=O
inactive: Potency [1] > 11.4 µM | activity change, negative = inhibition [2] -6.25% | activity change, negative = inhibition [3] -21.3% [at 2.29 µM] | activity change, negative = inhibition [4] 6.66% | activity, negative = inhibition [5] -1.13% | Potency [6] > 46 µM | Potency [7] > 9.22 µM | Potency [8]
active: Potency [10] 3.16 µM
